Shown are actives, neighbours in structure and some others; about 19% of the full set was active somewhere.
DT40 TDP1 no CPT: qHTS for Inhibitors of human tyrosyl-DNA phosphodiesterase 1 (TDP1): qHTS in cells in absence of CPT; DT40 Tdp1-/- hTDP1 cells, no CPT, ATP luminescence, 48 h; Potency, µM (top dose mostly 46.2 µM), hits mostly inhibitors; 420,000 compounds, 15% hits; note: nearly all actives have a fitted effect of over 55% in size
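A cellular qHTS used chicken DT40 cells lacking endogenous Tdp1 but carrying stably transfected human TDP1. Compounds were applied without camptothecin, and cell growth kinetics were judged by ATP-dependent luminescence after ≥48 hr.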
KB-V1 cytotox: qHTS assay for MDR1-selective chemotherapeutics: Primary screen using the drug-selected MDR subline cells KB-V1; KB-V1 MDR cells viability, CellTiter-Glo, 72 h; Potency, µM (top dose mostly 46.1 µM), hits mostly cytotoxic; 400,000 compounds, 3.4% hits; AID 1347076, 2019; note: nearly all actives have a fitted effect of over 60% in size
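KB-V1, DMEM (no phenol red) + 10% FBS; cpd pin-transferred, titration series; 72 h, 37 degrees C; CellTiter-Glo, luminescence. Data normalized, curve-fit.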
HT1080 IDH1KD tx: qHTS for induction of synthetic lethality in tumor cells producing 2HG: qHTS for the HT-1080-IDH1KD cell line; HT-1080 IDH1 knockdown viability, ATP luminescence, 48 h; Potency, µM (doses to about 46.1 µM), hits mostly cytotoxic; 360,000 compounds, 2% hits
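IDH1KD HT-1080 cells, 750/well, RPMI + 5% FBS; compound pinned after 2 h settling; 48 h, 37 °C; CellTiter-Glo luminescence; % activity normalised to DMSO and no-cell wells; curves fitted, classed by r2 and efficacy.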
KB-3-1 cytotox: qHTS assay for MDR1-selective chemotherapeutics: Primary screen using the parental adenocarcinoma cell KB-3-1; KB-3-1 viability, CellTiter-Glo ATP luminescence, 72 h; Potency, µM (doses to about 46.1 µM), most hits filed as cytotoxic; 400,000 compounds, 1.4% hits; AID 1347075, 2019; note: nearly all actives have a fitted effect of over 60% in size
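Multi-concentration cytotoxicity screen in KB-3-1 cells grown in DMEM lacking phenol red with 10% FBS. After 72 h at 37 °C with compound, ATP-dependent luminescence was recorded.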
HT1080-NT tox: qHTS for induction of synthetic lethality in tumor cells producing 2HG: qHTS for the HT-1080-NT fibrosarcoma cell line; HT-1080-NT fibrosarcoma viability, CellTiter-Glo ATP luminescence, 48 h; Potency, µM (highest dose often 46.1 µM), hits mostly cytotoxic; 360,000 compounds, 1.6% hits;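 note: NT is the 2HG producing partner of a matched IDH1 knockdown line; nearly all actives have a fitted effect of over 55% in size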
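HT-1080-NT; 750 cells/well; 5% FBS RPMI; 48 h compound, 37 degrees C; CellTiter-Glo luminescence; curve fitting and curve-class assignment.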
TDP1 cell CPT: qHTS for Inhibitors of human tyrosyl-DNA phosphodiesterase 1 (TDP1): qHTS in cells in presence of CPT; chicken DT40 Tdp1-/-;hTDP1 cells + 20 nM CPT, ATP luminescence, 48 h; Potency, µM (highest dose often 46.2 µM), most hits filed as inhibitors; 420,000 compounds, 12% hits; note: nearly all actives have a fitted effect of over 55% in size
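Chicken DT40 Tdp1-/- cells stably complemented with human TDP1 were seeded at 400 cells/well in medium containing 20 nM camptothecin, exposed to pin-transferred compounds, and grown at 37 °C for at least 48 hr. Viability was read as ATP luminescence.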
A number is an active result; - = inactive; ? = inconclusive; . = no result shown; ! = not confirmed by another sample; [ ] = another dose, or the depositor's remark. Calls come from the whole dose curve; as a rule, active = well fitted curve in the direction sought with a large enough effect; inconclusive = small, poorly fitted or top-dose-only effect, or another doubt; inactive = no such curve, though single readings can be large; an effect the other way counts as inactive or inconclusive.

SMILES	DT40 TDP1 no CPT	KB-V1 cytotox	HT1080 IDH1KD tx	KB-3-1 cytotox	HT1080-NT tox	TDP1 cell CPT
COc1ccc(CNC(=O)C2(CC3CC(c4ccccc4)=NO3)CCN(C(=O)OC(C)(C)C)CC2)cc1 (stereo not drawn)	?	-	-	-	-	?
CCOC(=O)c1c(-c2ccc(OC)cc2)csc1NC(=O)CNCc1ccco1	?	10µM	-	-	-	?
COC(=O)CNC(=O)Nc1cc(C(=O)NCc2ccc(C)cc2)ccc1N1CCCC1	-	?	.	-	.	-
Cc1ccc(-c2ccc(=O)n(CC(=O)Nc3ccc(F)c(Cl)c3)n2)cc1C	-	-	.	-	.	-
Cn1c(=O)cc(OCC(=O)NCCCN2CCN(c3ccccc3F)CC2)c2ccccc21	?	?	-	-	-	?
CCN(C(=O)c1ccc(C(C)(C)C)cc1)c1nnc(Cn2nnc3ccccc32)s1	8.2µM	-	?	-	?	7.31µM
COc1cccc(C#Cc2ccc3c(c2)O[C@@H](CN(C)C(=O)c2ccccn2)[C@@H](C)CN([C@H](C)CO)S3(=O)=O)c1	?	-	-	-	-	?
NC(=O)c1ccccc1NC(=O)COC(=O)C1(c2ccccc2)CC1	-	-	-	-	-	-
Cc1ccc(S(=O)(=O)N2CCC(=O)N(C(COC(=O)Nc3ccccc3)Cc3ccccc3)CC2)cc1 (stereo not drawn)	?	-	-	-	-	21µM
O=C(NCc1ccccc1)c1cc(C2COCCN2C(=O)c2cccs2)on1 (stereo not drawn)	-	-	-	-	?	-
Cc1ccc(NC(=O)c2nc[nH]c2C(=O)NCCN(CCNC(=O)c2[nH]cnc2C(=O)Nc2ccc(C)cc2)CCNC(=O)c2[nH]cnc2C(=O)Nc2ccc(C)cc2)cc1	16µM	?	-	?	-	?
CCOc1ccccc1NC(=O)C1CCCN(S(=O)(=O)c2cccs2)C1 (stereo not drawn)	23µM	-	.	-	.	23µM
C/C(=N\NC(=O)c1cc(C)nc2ccccc12)c1ccncc1	-	?	7.31µM	?	?	-
Cc1oc(-c2cccc(Cl)c2)nc1CS(=O)(=O)CC(=O)NCc1ccccc1Cl	?	-	.	-	.	-
COc1cccc(S(=O)(=O)NCc2ccc(C(=O)N3CCN(C)CC3)cc2)c1	-	-	-	-	-	-
CC1CCCCC12NC(=O)N(CC(=O)Nc1ccc(OC(F)F)cc1)C2=O (stereo not drawn)	?	-	-	-	-	?
COc1ccc(NS(=O)(=O)c2cc(NC(=O)CCc3ccc(OC)c(OC)c3)ccc2N2CCOCC2)cc1	-	-	-	-	-	-
COc1cccc(NC(=O)c2ccc(CNS(=O)(=O)c3ccc4c(c3)C(C)(C)C(=O)N4C)cc2)c1	23µM	.	.	.	.	?
Cc1cc(C)n(Cc2ccc(Cl)cc2Cl)c(=O)c1S(=O)(=O)c1ccccc1	23µM	-	-	?	-	?
Cc1ccc(Nc2nnc(SCC(=O)Nc3cc(C(=O)O)ccc3C)s2)c(C)c1	-	-	-	-	?	-
CCOC(=O)C1=CCN(S(=O)(=O)c2ccccc2Cl)C1c1cccc(F)c1 (stereo not drawn)	?	-	-	-	-	?
COc1ccc(S(=O)(=O)N2CCOC2CNC(=O)C(=O)NCCc2ccc(OC)c(OC)c2)cc1C (stereo not drawn)	16.4µM	?	-	-	-	?
COC(=O)c1c(C)oc2ccc(N(C(=O)c3ccncc3)S(=O)(=O)c3ccc(C)cc3C)cc12	4.1µM	?	?	?	23µM	2.6µM
Cc1ccc(-c2noc(CN(C(=O)COc3cc(C)cc(C)c3C)C(C)C)n2)cc1	?	-	.	-	.	23µM
Cc1cccn2c(=O)c3cc(C(=O)NCc4ccco4)c(=N)n(CCc4ccccc4)c3nc12	15µM	?	-	-	-	-
SMILES	DT40 TDP1 no CPT	KB-V1 cytotox	HT1080 IDH1KD tx	KB-3-1 cytotox	HT1080-NT tox	TDP1 cell CPT
Cc1ccc(S(=O)(=O)N2CCN(C(=O)Cc3ccc4c(c3)OCCO4)CC2)cc1C	?	4.1µM	-	-	-	?
CC1(C)N=C(N)N=C(N)N1c1ccc(Oc2ccc(Cl)cc2)c(Cl)c1	1.5µM	-	1.3µM	0.73µM	2.3µM	2.6µM
CC(C)C[C@H]1CN(CCCC[C@H]2CNC(=O)C(=O)N2CCc2ccccc2)C(=O)C(=O)N1CCc1ccccc1	-	-	-	-	-	-
CN(C)c1ccc(-c2csc(C(O)(c3ccccc3)C(F)(F)F)n2)cc1 (stereo not drawn)	7.31µM	-	?	-	?	10.3µM
Cc1ncc2c(c1CNS(=O)(=O)N(C)C)CCN(C(=O)/C=C/c1ccccc1F)C2	-	.	.	.	.	-[9.04 µM]
CC(C)Oc1ccc(C(CC(=O)O)c2ccc(F)cc2)cc1 (stereo not drawn)	-	-	-	-	-	-
CC1CCN(S(=O)(=O)c2ccc3c(c2)N(CC(=O)NC(C)c2ccccc2)C(=O)CS3)CC1 (stereo not drawn)	?	-	.	-	.	?

Source: PubChem BioAssay
